Screening data from PubChem.
Sampled rows, rich in hits. Any-hit rate of the full collection: about 11%.
HPGD block: qHTS Assay for Inhibitors of HPGD (15-Hydroxyprostaglandin Dehydrogenase) | AID 894, 2007 | hit rate 4.3% among 150,000 | Potency, µM, hits mostly inhibitors | purified HPGD, NADH fluorescence kinetic, PGE2 substrate
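NADH formation kinetics: reaction with 30 uM PGE2 and 1 mM NAD+ (final), 20 nM enzyme, Tris-HCl pH 8 with Tween 20, after 15 min compound preincubation at room temperature. Fluorescence change, last versus first of five reads.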
IMPase Li cell: qHTS Assay for Identifying the Cell-Membrane Permeable IMPase Inhibitors: Potentiation with Lithium; Potency, µM (titrated, usually from 59.4 µM), actives largely listed as inhibitors; CHO-M1 cells, IP1 TR-FRET (IP-One), carbachol + lithium; hit rate 0.35% among 210,000; active = well fitted curve in the direction sought with a large enough effect; inconclusive = small, poorly fitted or top-dose-only effect, or another doubt; inactive = no such curve, though single readings can be large; an effect the other way counts as inactive or inconclusive;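 note: IP1 builds up when IMPase is blocked and the TR-FRET signal falls; nearly all actives have a fitted effect of over 50% in size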
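Concentration–response in CHO-M1 cells, lithium-potentiated; 30 min at 37C. IP1 detected by competitive TR-FRET after 10 min lysis at RT. Hill-fitted AC50.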
PNC assembly inh: High Content Assay for Compounds that inhibit the Assembly of the Perinucleolar Compartment. PC3M PTB-GFP, PNC prevalence imaging, 16 h; hits give low values. activity change (PNC), negative = inhibition, % at 10 µM. hit rate 3.1% among 140,000;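 active = readout at or below -70, meaning at least 70% loss of cells showing the perinucleolar compartment, a nuclear body marking cancer cells; inconclusive = readout between -30 and a set limit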
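PC3M cells stably expressing PTB-GFP, 750–1000 cells/well, treated 16 h at 37 °C with compound (23 nl of library stock), in duplicate. After paraformaldehyde fixation and Hoechst stain, imaged at 20x; PNC prevalence scored by image analysis.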
ALDH1A1 block: qHTS Assay for Inhibitors of Aldehyde Dehydrogenase 1 (ALDH1A1); AID 1030, 2008; hit rate 7.3% among 220,000; Purified ALDH1A1, NADH fluorescence, propionaldehyde substrate; Potency, µM (highest dose often 75.3 µM), actives largely listed as inhibitors
Target sequence (P00352 whole entry, looked up): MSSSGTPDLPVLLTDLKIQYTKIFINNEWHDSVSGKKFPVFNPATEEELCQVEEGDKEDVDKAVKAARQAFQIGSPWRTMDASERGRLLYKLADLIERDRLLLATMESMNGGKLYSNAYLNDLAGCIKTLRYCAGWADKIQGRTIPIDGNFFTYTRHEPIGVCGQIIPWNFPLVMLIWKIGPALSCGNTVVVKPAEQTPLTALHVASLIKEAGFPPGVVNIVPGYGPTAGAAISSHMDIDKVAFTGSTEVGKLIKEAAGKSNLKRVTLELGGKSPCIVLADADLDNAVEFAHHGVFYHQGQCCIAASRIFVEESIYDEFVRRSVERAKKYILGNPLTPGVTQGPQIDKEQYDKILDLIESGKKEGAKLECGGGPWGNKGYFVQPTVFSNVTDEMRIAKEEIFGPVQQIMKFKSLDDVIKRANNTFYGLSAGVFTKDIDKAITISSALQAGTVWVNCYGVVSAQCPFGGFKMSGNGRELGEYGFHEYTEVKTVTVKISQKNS
12-hLO inh: qHTS Assay for Inhibitors of 12-hLO (12-human lipoxygenase); purified 12-hLO, xylenol orange hydroperoxide absorbance; Potency, µM (highest dose often 57.1 µM), hits mostly inhibitors; hit rate 0.12% among 150,000; active = well fitted curve in the direction sought with a large enough effect; inconclusive = small, poorly fitted or top-dose-only effect, or another doubt; inactive = no such curve, though single readings can be large; an effect the other way counts as inactive or inconclusive; note: nearly all actives have a fitted effect of over 55% in size
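Hydroperoxide formation by human 12-lipoxygenase from 40 uM arachidonic acid was followed colorimetrically via ferric-xylenol orange complex, using the 573/405 nm absorbance ratio. Enzyme concentration was 150 nM, with 30 min reaction at room temperature.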
IMPase cell inh: qHTS Assay for Identifying the Cell-Membrane Permeable IMPase Inhibitors | Inositol monophosphatase 1 (Rattus norvegicus), P97697 | CHO-M1 cells, IP1 accumulation, HTRF TR-FRET ratio | inhibition (IP1 accumulation), % at 46.1 µM | 120,000 tested, under 10 active | AID 901, 2007; active = well fitted curve in the direction sought with a large enough effect in the signal ratio, not every such curve was filed as active; inconclusive = small, poorly fitted or top-dose-only effect, or a change in a side signal; inactive = no such curve, though single readings can be large or run the other way; the % refers to the signal ratio;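 note: cells stimulated with carbachol in lithium chloride buffer; higher means more IMPase inhibition seen as more IP1 and lower FRET ratio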
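Seeded CHO-M1 cells were dosed with compound at up to 46 uM, stimulated with carbachol for 30 min, then lysed in IP-One detection reagents. Higher IP1 lowers the TR-FRET signal.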
Large screens that a line does not name were inactive. Unless noted, calls come from the whole dose curve; as a rule, active = well fitted inhibition curve with a large enough effect (not every such curve was filed as active); inconclusive = small, poorly fitted or top-dose-only effect, or another doubt; inactive = no such curve, though single readings can be large or run the other way.

CC(C)c1ccc2nc(N)sc2c1	none (no result: HPGD block, PNC assembly inh, 12-hLO inh, IMPase cell inh)
O=C(c1cnn(C(=O)COc2ccccc2F)c1)c1cc(F)ccc1O	ALDH1A1 block 0.4µM (no result: HPGD block, IMPase Li cell, PNC assembly inh, 12-hLO inh, IMPase cell inh)
CCOc1ccc(C2c3[nH]c4ccccc4c3CCN2C(=O)Cn2cncn2)cc1 (configuration not stated)	none (no result: HPGD block, PNC assembly inh, 12-hLO inh, IMPase cell inh)
CO[C@@H]1/C=C\CC(=O)N[C@@H](C)C(=O)OC[C@H](NS(=O)(=O)c2ccc(C)cc2)[C@H](C)/C=C\CC(=O)OC[C@H]1C	none (no result: HPGD block, IMPase Li cell, PNC assembly inh, 12-hLO inh, IMPase cell inh)
CC(C)C[C@@H](CC(=O)N[C@H](CC(=O)N[C@@H]1CCNC[C@H]1C(=O)N[C@H](CC(=O)N[C@@H](CCC(=O)O)CC(=O)O)Cc1c[nH]c2ccccc12)C(C)C)NC(=O)[C@@H]1CCCC[C@H]1N	none (no result: PNC assembly inh, IMPase cell inh)
CC(C)n1c(=S)[nH]c2ccccc2c1=O	PNC assembly inh inconclusive, ALDH1A1 block inconclusive
COc1ccc(Cc2nnc(N/N=C/c3ccc(O)cc3O)[nH]c2=O)cc1OC	HPGD block 32µM (no result: IMPase cell inh)
COc1cccc(N2CCN(C3CC(=O)N(c4ccc(C)c(Cl)c4)C3=O)CC2)c1 (configuration not stated)	ALDH1A1 block inconclusive
COc1cccc(N2C(=O)CC(N3CCC(c4nc5ccccc5[nH]4)CC3)C2=O)c1 (configuration not stated)	ALDH1A1 block 32µM
COc1ccc(OC)c(C2CC(=O)N3CN(c4cccc(Cl)c4)CSC3=C2C#N)c1 (configuration not stated)	ALDH1A1 block 35µM, 12-hLO inh inconclusive
O=C(Cc1ccc(Cl)cc1)Nc1ccccc1CO	PNC assembly inh -87
Oc1[nH]c(=S)sc1/C=C1\C(c2ccccc2)=Nc2ccccc21	HPGD block inconclusive, PNC assembly inh inconclusive, ALDH1A1 block inconclusive (no result: IMPase cell inh)
Cc1ccc2c(c1)C(c1ccccc1)N(C(=O)c1ccc(Br)o1)CC(=O)N2 (configuration not stated)	none
CC(=O)Nc1sc2c(c1C#N)CCCC2	none
Cc1cc(OCC(=O)c2ccc(Br)cc2)ccc1N1C(=O)CCC1=O	HPGD block 14µM, ALDH1A1 block inconclusive
CC(C)(C)n1nnnc1C(c1ccncc1)N1CCN(C2CCCCC2)CC1 (configuration not stated)	none
C=CCCCCCCC=C	none (no result: PNC assembly inh, IMPase cell inh)
Cc1cc2c(=O)oc(-c3ccc(F)cc3)nc2s1	ALDH1A1 block 16µM (no result: HPGD block, PNC assembly inh, 12-hLO inh, IMPase cell inh)
C=CCc1cccc(C2Nc3ccccc3C(=O)N2O)c1O (configuration not stated)	HPGD block 7.1µM, 12-hLO inh inconclusive
O=C(Nc1ccc(C(F)(F)F)cc1)c1csc(-c2ccncc2)n1	none (no result: HPGD block, PNC assembly inh, 12-hLO inh, IMPase cell inh)
COc1cc(/C=C2/CCC/C(=C\c3cc(O)c(OC)c(Cl)c3)C2=O)cc(Cl)c1O	ALDH1A1 block 14µM
Cc1cc(C)c2nc(N3CCC(C(=O)NCc4cccnc4)CC3)sc2c1	none (no result: HPGD block, PNC assembly inh, 12-hLO inh, IMPase cell inh)
COc1cccc(Cn2c(=O)c(-c3ccc(F)cc3)nc3cnc(N(C)C)nc32)c1	ALDH1A1 block inconclusive (no result: HPGD block, PNC assembly inh, 12-hLO inh, IMPase cell inh)
CC1=C(n2nnc([N+](=O)[O-])n2)C(c2cccnc2)C(C#N)=C(N)O1 (configuration not stated)	ALDH1A1 block 1.12µM (no result: IMPase cell inh)
O=C(NCc1ccccc1)c1ccc(Oc2ccc(C(=O)NCc3ccccc3)cc2)cc1	HPGD block 13µM
CC1(C)NC(=O)N(CC(O)CN2CCCCC2)C1=O (configuration not stated)	PNC assembly inh -94
